# CBFb RUNX1 block = CBF-beta/RUNX1 interaction disruption. AlphaScreen CBFb-His/RUNX1-biotin binding, biochemical. Q01196+Q13951. Potency, µM (doses to about 59.8 µM), for the others: at the highest dose activity, negative = inhibition, hits mostly inhibitors. AID 1477. 230,000 tested, under 10 active; note: % of control where 0% means no effect
# Target sequence (Q01196 whole entry, looked up): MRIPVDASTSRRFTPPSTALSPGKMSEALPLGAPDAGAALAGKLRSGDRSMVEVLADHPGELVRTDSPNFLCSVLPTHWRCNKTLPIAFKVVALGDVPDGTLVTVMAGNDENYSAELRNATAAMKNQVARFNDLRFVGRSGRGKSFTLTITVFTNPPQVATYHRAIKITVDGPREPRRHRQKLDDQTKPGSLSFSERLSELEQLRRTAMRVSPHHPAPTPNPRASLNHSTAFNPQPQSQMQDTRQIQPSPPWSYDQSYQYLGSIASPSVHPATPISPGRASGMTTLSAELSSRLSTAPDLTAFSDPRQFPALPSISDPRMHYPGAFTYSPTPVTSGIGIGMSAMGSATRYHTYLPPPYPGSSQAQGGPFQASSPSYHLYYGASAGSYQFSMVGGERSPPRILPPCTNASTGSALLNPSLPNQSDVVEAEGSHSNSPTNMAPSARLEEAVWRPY
# Target sequence (Q13951 whole entry, looked up): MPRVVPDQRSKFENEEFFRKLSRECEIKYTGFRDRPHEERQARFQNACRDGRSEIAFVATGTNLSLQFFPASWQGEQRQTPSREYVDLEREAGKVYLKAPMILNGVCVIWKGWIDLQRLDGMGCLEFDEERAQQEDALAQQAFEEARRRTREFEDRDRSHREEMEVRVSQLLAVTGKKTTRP
#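 Read-out: AlphaScreen. Format: His-CBF-beta with biotinylated RUNX1 (30 nM each) preincubated 20 min, compound 15 min, Ni-chelate plus streptavidin beads 90 min; room temperature throughout.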
# HTT cytoprotect = protects HTT-Q103 PC12 cells, measured by ATP | PC12 HTT-Q103 induced, cytoprotection, ATP luminescence, 40 h | Potency, µM (highest dose often 56.4 µM), without a hit: cytoprotection (ATP increase), actives largely listed as activators | actives 0.14% (n = 230,000); note: potency is the fitted concentration of half-maximal effect; % of control where 0% means no effect; nearly all actives have a fitted effect of over 45% in size
#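 Huntington model: PC12 line, ecdysone-inducible HTTQ103 exon1–GFP, tebufenozide 100 nM. Test articles in a dose series. Endpoint luminescence from cellular ATP.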
# HPGD inh = inhibitors of human 15-hydroxyprostaglandin dehydrogenase (HPGD) | P15428 | Potency, µM, without a hit: at the top dose activity change, negative = inhibition, hits mostly inhibitors | actives 4.3% (n = 150,000) | purified HPGD, NADH fluorescence kinetic, PGE2 substrate; active = well fitted inhibition curve with a large enough effect, not every such curve was filed as active; inconclusive = small, poorly fitted or top-dose-only effect, or another doubt; inactive = no such curve, though single readings can be large or run the other way; note: potency is the fitted concentration of half-maximal effect; % is set by controls: 0 for no effect and ±100 for the full control effect
#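 20 nM HPGD preincubated 15 min at room temperature with compound in 50 mM Tris-HCl pH 8, 0.01% Tween 20. Started with 1 mM NAD+ and 30 uM prostaglandin E2; NADH fluorescence (360/450 nm) read 5 times over 30-s intervals, last minus first.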
# PNC inhibitor = inhibitors of perinucleolar compartment assembly. PC3M PTB-GFP, PNC prevalence imaging, 16 h; active compounds read low. activity change (PNC), negative = inhibition, % at 10 µM. actives 3.1% (n = 140,000). AID 2417;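 active = readout at or below -70, meaning at least 70% loss of cells showing the perinucleolar compartment, a nuclear body marking cancer cells; inconclusive = readout between -30 and a set limit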;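 note: plate controls were DMSO wells for no effect and camptothecin positive control wells for full effect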
#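 Read-out is percentage of cells bearing a perinucleolar compartment, from automated 20x imaging of fixed, Hoechst-stained PC3M PTB-GFP cells. Cells were seeded 4 h, then exposed 16 h to compound (23 nl of library stock) in duplicate plates.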
# HTT aggregate = inhibitors of mutant huntingtin aggregate formation in PC12 cells | Potency, µM (doses to about 46.1 µM), inactives show at the top dose activity change, negative = inhibition, actives largely listed as inhibitors | actives 1.1% (n = 220,000) | PC12 HttQ103-GFP aggregates, Acumen cytometry, 40 h | AID 1688; note: potency is the fitted concentration of half-maximal effect; % is set by controls: 0 for no effect and ±100 for the full control effect; nearly all actives have a fitted effect of over 60% in size
#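 Compounds (qHTS titration) were added to PC12 cells expressing an ecdysone-driven HTT exon 1 Q103–GFP fusion after induction with 100 nM tebufenozide. Aggregate formation was measured as GFP objects in cell lysates.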
# ALDH1A1 block = blocks purified human ALDH1A1 activity. P00352. Purified ALDH1A1, NADH fluorescence, propionaldehyde substrate. Potency, µM (highest dose often 75.3 µM), without a hit: top-dose activity, negative = inhibition, actives largely listed as inhibitors. actives 7.3% (n = 220,000). AID 1030; active = well fitted inhibition curve with a large enough effect, not every such curve was filed as active; inconclusive = small, poorly fitted or top-dose-only effect, or another doubt; inactive = no such curve, though single readings can be large or run the other way;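 note: potency is the fitted concentration of half-maximal effect; plate controls were no enzyme wells and a reference inhibitor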
# The depositor's hits bear a star; u = inconclusive; x = no result given; [ ] = remark or other dose. Sampled rows, rich in hits. Any-hit rate of the full collection: about 11%. Unless noted, calls come from the whole dose curve; as a rule, active = well fitted curve in the direction sought with a large enough effect; inconclusive = small, poorly fitted or top-dose-only effect, or another doubt; inactive = no such curve, though single readings can be large; an effect the other way counts as inactive or inconclusive.
SMILES,CBFb RUNX1 block,HTT cytoprotect,HPGD inh,PNC inhibitor,HTT aggregate,ALDH1A1 block
O=C(C1=C(O)C(=O)N(CC2CCCO2)C1c1cccnc1)c1ccco1 (centres undefined),3.0%,-12.0%[10 µM],-16.1%,-10.3,-3.1%,-8.3%
O=C(CC(Cc1ccccc1)c1ccco1)NC1CCCCC1 (centres undefined),1.4%,4.6%,14.1µM*,-13.2,-18.2%,-6.6%
CC(C)C[C@H](NC(=O)C1(c2ccccc2)CCN(C(=O)[C@H]2CSCN2C(=O)OC(C)(C)C)CC1)C(=O)O,10.0%,x,-0.1%,-113.8*,-6.8%,-4.4%
Cc1cccc(NC(=O)c2oc3c(c2C)C(=O)CC(C)(C)C3)n1,3.9%,-28.3%[0.074 µM],3.9%,20.1,22.4µM*,-1.2%
O=C(O)COc1ccc2c(-c3ccccc3)cc(=O)oc2c1,4.5%,-18.1%[10 µM],17.8µM*,u,-14.9%,u
CC(CCc1ccco1)NC(=O)Cn1ncc2c1-c1ccccc1OC2 (centres undefined),8.3%,-4.2%,-16.9%,-10.7,7.4%,17.8µM*
Cc1cc2cc(CN(Cc3ccc4c(c3)OCO4)Cc3nnnn3C3CCCC3)c(=O)[nH]c2cc1C,12.3%,-16.1%[10 µM],-26.3%,39.0,-0.3%,22.4µM*
COc1cccc(-c2nc(NCc3cccs3)c3ccccc3n2)c1,x,-11.9%,x,x,x,-5.9%
O=C(COCCOCC(=O)N(c1ccccn1)C1CCCCC1)N(c1ccccn1)C1CCCCC1,2.8%,1.8%[4.97 µM],-9.5%,-100.0*,5.9%,6.8%
Cn1c(-c2sc3cc(C(F)(F)F)cnc3c2-c2cccs2)n[nH]c1=S,1.8%,-15.4%,x,x,1.8%,u
C/C(=N/OC(=O)c1c(-c2ccccc2Cl)noc1C)c1cnccn1,3.1%,8.7%,x,x,-7.8%,u
COc1ccc(-n2c(=O)c3ccccc3n(Cc3cccc(C)c3)c2=O)cc1OC,15.4%,-23.0%,x,x,8.2%,5.1%
CC(C)C[C@H](NC(=O)[C@H](CCCCN)NC(=O)[C@H](CCCNC(=N)N)NC(=O)[C@H](C)NC(=O)[C@H](CO)NC(=O)[C@H](CCCCN)NC(=O)[C@H](CCCNC(=N)N)NC(=O)[C@H](C)NC(=O)CNC(=O)[C@@H](NC(=O)[C@H](Cc1ccccc1)NC(=O)CNC(=O)CNC(=O)[C@@H](N)Cc1ccccc1)[C@H](C)O)C(=O)N[C@@H](C)C(=O)N[C@@H](CC(N)=O)C(=O)N[C@@H](CCC(N)=O)C(=O)O,17.2%,-5.2%,x,x,x,4.1%
CC1CCCN(c2nc3c(c(=O)[nH]c(=O)n3C)n2Cc2ccccc2Cl)C1 (centres undefined),-4.7%,7.5%,-26.2%,-87.3*,-4.4%,10µM*
COc1ccc(CC(=O)N2CC(C)CC(C)C2)cc1 (centres undefined),15.8%,0.8%,28.2µM*,56.8,2.5%,u
CN(C(=O)c1coc(=O)c2ccccc12)c1ccc(Br)cc1,-11.4%,-2.5%,x,x,-1.9%,u
CCOC(=O)CNC(=S)N(Cc1ccc(C)cc1)Cc1ccc(C)o1,3.9%,20.1%[10 µM],-6.5%,-0.3,7.6%,-10.3%
O=C(Nc1cscc1S(=O)(=O)c1ccccc1)c1ccccc1Cl,15.6%,-8.4%[10 µM],x,x,14.0%[9.22 µM],x
O=c1c2ncn([C@@H]3O[C@@H]4COP(=O)(O)O[C@H]4[C@H]3O)c2nc2[nH]c(-c3ccccc3)cn12,22.3%,x,x,x,x,x
Cc1ccc(C)c(NC(=S)c2ccccn2)c1,-25.3%,-92.2%[10 µM],28.2µM*,21.3,u,u
Cc1sc2ncnc(N(C)Cc3cccs3)c2c1C,7.0%,-3.8%,-26.1%,52.7,u,-6.6%
CCC(C)C(=O)Nc1nc(-c2ccc3c(c2)NC(=O)CO3)cs1 (centres undefined),-0.1%,-42.6%,-26.1%,44.9,-23.4%,20µM*
ClCc1nnc(-c2ccccc2)o1,-10.9%,18.0%[10 µM],-15.4%,-1.3,24.1%,7.94µM*
COc1ccc(-n2c(SCC(N)=O)nnc2-c2ccc(NS(=O)(=O)c3ccc(C)cc3)cc2)cc1,-2.1%,-1.7%[10 µM],22.4µM*,-17.3,22.0%,u
COCCn1cnnc1SCC(=O)Nc1cccc(S(=O)(=O)N2CCCCCC2)c1,3.6%,3.8%[10 µM],-4.4%,-1.4,-5.1%,u
SMILES,CBFb RUNX1 block,HTT cytoprotect,HPGD inh,PNC inhibitor,HTT aggregate,ALDH1A1 block
CCOC(=O)c1ccc(NC(=O)CN2C(=O)C(C)SC(C)C2=O)cc1 (centres undefined),-2.9%,15.8%[10 µM],-8.3%,-20.5,-5.3%,0.8%
COc1ccc(/C=N/NC2=NCCCCC2)c(OC)c1,8.4%,-45.9%,x,x,-6.5%,u
CCN(C(=O)CSc1nc2cc(Cl)ccc2c(=O)n1Cc1ccco1)C1CCS(=O)(=O)C1 (centres undefined),11.5%,2.82µM*,x,x,25.3%,17.8µM*
COc1ccc(CCNC(=O)/C(C#N)=C/c2cccc(OCc3ccccc3)c2)cc1OC,-23.1%,-10.5%[10 µM],-17.4%,58.9,6.7%,-12.1%
CC(C)(C)c1ccc(OCC(=O)N(c2ccccn2)C2CCCCC2)cc1,22.5%,-9.0%[10 µM],-7.4%,-25.7,-18.0%,-5.3%
CN1CCN([C@@H]2Cc3ccccc3Sc3ccc(Cl)cc32)CC1,x,7.0%[1.9 µM],x,x,x,x
Cc1nn(C)c(C)c1S(=O)(=O)N(CC(=O)N1CCc2ccccc21)c1ccc(C(C)C)cc1,-3.1%,5.0%,-1.3%,8.6,4.9%,12.1%
CCn1nnnc1-c1ccc(OC)c(S(=O)(=O)NCc2ccccc2)c1,2.3%,-13.9%,20µM*,-4.5,3.2%,1.89µM*
O=C(NCc1ccc(Cl)cc1)C1CCN(S(=O)(=O)c2ccc(F)cc2)CC1,2.6%,-9.6%[1.9 µM],x,x,-5.7%[9.22 µM],u
CCc1ccccc1N1CSC2=C(C#N)C(c3ccccc3F)CC(=O)N2C1 (centres undefined),-11.2%,1.7%,5.62µM*,u,23.9%,2.82µM*
CC1(C)OC(=O)C(=NNc2ccc(Cl)cc2)C(=O)O1,2.5%,0.3%,-27.0%,5.5,24.7%,3.16µM*
Cc1cc(C)cc(C(=O)Nc2ccc(N3CCN(S(C)(=O)=O)CC3)cc2)c1,1.9%,32.4%[10 µM],x,x,8.6%[9.22 µM],6.1%
CN(c1ncnc(N)c1[N+](=O)[O-])C1CCS(=O)(=O)C1 (centres undefined),1.4%,-12.0%,x,x,4.47µM*,8.5%
CCOC(=O)c1ccc(S(=O)(=O)NCC(c2ccc(N(C)C)cc2)c2c[nH]c3ccccc23)cc1 (centres undefined),-1.8%,-6.5%[10 µM],-16.4%,71.4,-0.3%,13.1%
CCCCCS(=O)(=O)CCCCCCCCCCn1c(-c2ccc(O)cc2)c(C)c2cc(O)ccc21,-16.5%,-148.0%,u,x,x,u
O=C(O)CCC(=O)N1N=C(c2c(-c3ccccc3)c3cc(Cl)ccc3[nH]c2=O)CC1c1cccs1 (centres undefined),4.6%,2.82µM*,-18.1%,-27.7,-6.3%,u
CCC(C)c1ccc(O)c(NC(=S)NC(=O)c2cccnc2)c1 (centres undefined),-9.8%,24.5%[10 µM],x,x,16.3%[9.22 µM],31.6µM*
COC(=O)C1=C(C)NC2=C(C(=O)CCC2)C1c1ccc(-c2ccsc2C(=O)OC)o1 (centres undefined),2.4%,-4.8%[10 µM],x,x,-5.7%[9.22 µM],u
COC(=O)NNC(=S)Nc1cc(OC)ccc1OC,-2.6%,-12.2%,u,17.5,-4.8%[9.22 µM],25.1µM*
COC(=O)c1ccc(NC(=O)c2cccc(OC)c2)cc1,-1.2%,-13.0%,28.2µM*,8.7,-7.9%,u

# Screening data from PubChem.
